Screening data: PubChem BioAssay, National Center for Advancing Translational Sciences (NCATS)
Only a selection was taken, and hits are over-represented in it overall.
Pf Dd2 growth – inhibitors of Plasmodium falciparum Dd2 growth; actives 4.3% (n = 120,000); P. falciparum Dd2 growth, SYBR Green, 72 h; Potency, µM (top dose mostly 28.9 µM), without a hit: top-dose activity, negative = inhibition, actives largely listed as inhibitors; AID 1347417; active = well fitted inhibition curve with a large enough effect;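 note: plate controls were DMSO vehicle for no effect and reference drug for full effect; nearly all actives have a fitted effect of over 65% in size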
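Infected erythrocytes (Dd2, 0.3% parasitemia, 2.5% hematocrit final) are added to compound in RPMI-1640/Albumax II medium, grown 72 h at 37C in low oxygen, then lysed with saponin/Triton-X containing SYBR Green and read by fluorescence.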
An asterisk follows results filed as active; i = inactive; [ ] = another dose, or the depositor's remark. Potency is the fitted concentration of half-maximal effect.

SMILES	Pf Dd2 growth
N#Cc1cccc(NC(=O)Cn2nc3n(c2=O)CCCCC3)c1	0.1%
COc1coc(C(=O)N2CCCC(c3ccccc3)(c3ccccc3)C2)cc1=O	-5.1%
CN1CC(=O)N(c2ccccc2F)Cc2c(NCc3ccc4c(c3)OCO4)ncnc21	-1.6%
CC(C)CC(=O)Nc1cccc(-c2nc3ccccc3[nH]2)c1	22.2%
COc1ccc2cc1Nc1ccc(cc1)C[C@H](NCc1cccc(C(=O)O)c1)C(=O)N(C)[C@H](C(=O)Nc1ccccc1OCc1ccccc1)C2	2µM*
CCN1CCN(CC(O)COc2cccc(CNCc3cnn(CC)c3)c2)CC1 (stereo not drawn)	0.4%
COc1ccccc1N1CCN(C(=O)CSc2nc(C)cc(=O)[nH]2)CC1	54.3%
O=C(CN1CCCc2nc(-c3ccccc3)ncc2C1=O)NCCCN1CCCC1=O	-20.7%
COc1cccc(CN2Cc3cc(NC(=O)Cc4ccccc4)ccc3OCC2=O)c1	-13.3%
COC[C@@H]1[C@H](NC(=O)c2ccc(OCCNC(C)=O)cc2)[C@@H]2CCO[C@H]12	-3.2%
Cc1ncsc1CN1CCCCCCNC(=O)CC1c1ccccc1 (stereo not drawn)	i
COc1ccc(-c2nc(C3CC3)nc3c2CCN(Cc2ccnn2C)CC3)cc1	-1.2%
CCc1noc(-c2cccn3c(CNC(=O)c4cccc(OC)c4)nnc23)n1	i
CCc1ccccc1CN1CCCC12Cc1ccccc1CNC2=O (stereo not drawn)	8.91µM*
Cc1cc(C[C@@H]2COC[C@@H]2NC(=O)CCc2n[nH]c(C)n2)on1	-8.2%
CCOc1cc(C(=O)NC2CCN(c3cc(-c4cccs4)[nH]n3)C2)cc(OCC)c1OCC (stereo not drawn)	i
COc1cc(C2C(C(=O)Nc3ccccc3)=C(C)Nc3nc(SCc4ccccc4F)nn32)cc(OC)c1OC (stereo not drawn)	3.2%
O=C(Cc1ccccc1)NCC1CN(Cc2ccncc2Cl)CC12CN(c1ccccc1)C2 (stereo not drawn)	11.2µM*
COc1ccc(N2CCN(C(=O)CC3CCCCN(C)C3=O)CC2)cc1 (stereo not drawn)	-20.3%
O=C1[C@@H]2C[C@@H](CN2CC2CC2)Oc2ccccc2N1Cc1ccc(OC(F)(F)F)cc1	3.98µM*
CCCc1ccc(S(=O)(=O)N(C)CC2CCOCC2)cc1	i
O=C(NCC1CCN(c2cc(-c3ccc(F)cc3)[nH]n2)CC1)c1c[nH]c2ccccc12	-5.0%
Cc1cccc(-c2noc(-c3ccccc3OCC(=O)Nc3ccc([N+](=O)[O-])cc3)n2)c1	12.7%
COc1cccc([S+](=O)([O-])N2CCc3nc(C4CC4)nc(-c4ccc(Cl)cc4)c3C2)c1	-19.7%
Cc1ccc2nc(CO[C@H]3CN(Cc4ccc(S(C)(=O)=O)cc4)C[C@H]3F)[nH]c2c1	i
SMILES	Pf Dd2 growth
COc1ncc(CN2CCc3c(n(Cc4cccnc4)n(-c4ccccc4)c3=O)C2)cn1	39.3%[44.1 µM]
CC(=O)N1CC2(CCN(Cc3ncccn3)CC2)CC1C(=O)O (stereo not drawn)	6.3%
O=C(c1n[nH]c2c1CN(Cc1cccnc1)CC2)N1CCOCC1	31.6%
CCN1c2cc(C(=O)Nc3ccc(SC)cc3)ccc2C(=O)N2CCCCC21 (stereo not drawn)	i
OC1(c2csc(CN3CCc4ccccc4C3)n2)CCN(CC2CCCCC2)CC1	3.16µM*
CC(C)c1ccc(NC(=O)c2cc(S(=O)(=O)NC3CCCCC3)ccc2F)cc1	7.94µM*
CC1(C)[C@H](Cc2cc(CN3CCCCC3)on2)C[C@@H]1NC(=O)c1ccccc1	-5.1%[44.1 µM]
CC(=O)Nc1ccc(CN(CCN2CCCCC2)CC2CCCN(C3CCCC3)C2)cc1 (stereo not drawn)	-25.6%
O=C(Cn1cccc1-c1nc(-c2ccccc2)no1)Nc1cccc(Cl)c1	2.51µM*
Cc1ccc(NC(=O)Cn2c(=O)n(Cc3ccco3)c(=O)c3ccc(C(=O)NC4CCCC4)cc32)c(C)c1	1.2%
O=C(Cc1cccnc1)N1CCOCC2(CN(Cc3cc(F)cc(F)c3)C2)C1	35.8%[44.1 µM]
COc1ccc(C2Cn3nnc(-c4noc(CCc5cccc(OC)c5)n4)c3CO2)cc1 (stereo not drawn)	-17.6%
COc1ccc(CNC(=O)C2CN(S(=O)(=O)C3CC3)CC23CCCCC3)c(OC)c1 (stereo not drawn)	-17.8%
COc1ccc(C(=O)N2CCOCC(O)(CN3CCCC3)C2)c(OC)c1 (stereo not drawn)	10.2%
O=C(NCc1cccnc1Oc1ccccc1)c1ccncc1	-6.3%
CC(C)N1C(=O)C2(CCCCC2)C1C(=O)N1CCN(c2ccccc2)CC1 (stereo not drawn)	11.2%
CCOC(=O)c1ccc(CNC(=O)c2cn(CCCc3ccccc3)nn2)o1	-13.7%
